In PubChem BioAssay AID651821 (The Scripps Research Institute Molecular Screening Center, 2012) one finds inhibition data, which are given here for 85 compounds.

In all, about 370,000 compounds went through this assay and about 4,700 (1.3%) were called active.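 Rule for the calls: active = inhibition above the plate cutoff, the mean of all test compounds on that plate plus 3 SD (cut at about 35% in these data); inactive = the rest.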 What follows is part of a selection rich in actives, with near analogues and random picks from the rest.

The nature of the test: small molecules binding CAG repeat RNA – biochemical, fluorescence, primary screen (AID 651821).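 Note: 0% = DMSO alone and 100% = 100 µM mitoxantrone as full dye displacement; higher means more dye released from RNA so lower well fluorescence.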 Particulars: r(CAG) RNA repeat, TO-PRO-1 dye displacement fluorescence; at 3 µM; active compounds read high.
Consider `Cc1noc(C)c1S(=O)(=O)Nc1ccc(C(=O)O)cc1`, for which the inhibition – broadly, the change of the read-out against control, counted positive when it falls – was -0.8% (inactive).
As to `O=C(Nc1c(Cl)c(C2CC2)nn1-c1ccccc1)C(Cl)(Cl)Cl`, the inhibition was 2.42% (inactive).
For the compound `O=C(CCc1ccccc1Cl)Nc1ccc(S(=O)(=O)Nc2nccs2)cc1`, the inhibition was 44% (active).
The value for `O=C(COc1ccccc1)Nc1nonc1NC(=O)COc1ccccc1` was 8.22% (inactive); that for `CCCC[C@H]1C2CC(OC(=O)NCc3ccccc3)C(C2)[C@H]2CCCCN21` (stereo not given in full) was 2.74% (inactive); that for `Cc1ccc(C(=O)Nc2c(C#N)c(C)c(C)n2Cc2ccccc2)cc1` was 0.41% (inactive).
In the case of `c1csc(-c2nnc(SCc3nc4ccccc4[nH]3)o2)c1`, the inhibition is 0.42% (inactive).
`NS(=O)(=O)c1ccc(NC(=O)COC(=O)C2(c3ccc(F)cc3)CCCC2)cc1`: the inhibition was 18.1% (inactive).
The value for `COC(=O)Nc1nc2ccc(C(=O)C3CC3)cc2[nH]1` was 4.25% (inactive); that for `Cc1ccc(NC(=O)CC2S/C(=N/N=C3\CCCc4ccccc43)NC2=O)cc1` (stereo not given) was 42.2% (active).
For `O=C(c1cc(-c2ccc(Cl)s2)nc2ccccc12)N1CCOCC1`, the inhibition was 3.5% (inactive).
Consider `CCOC(=O)C(NC(=O)CC(C)C)(Nc1sc2c(c1C(N)=O)CCCC2)C(F)(F)F` (stereo not given), for which the inhibition was -6.2% (inactive).
For `O=C(O)CC/C(=C\c1cc2c(cc1Br)OCO2)c1nc2ccccc2s1`, the inhibition is 38.8% (active).
Regarding `COc1cccc(CC(=O)N2CCN(C(=O)C(=O)c3cccc(C(F)(F)F)c3)CC2)c1`, the inhibition is -1.34% (inactive).
On to `Cc1ccc(-c2nnc(SCC(=O)Nc3ccc(Oc4ccccc4)cc3)n2Cc2ccco2)cc1`, for which the inhibition is 10.4% (inactive).
`O=C(COc1ccc2c3c(c(=O)oc2c1)CCC3)NC1CCCCC1`: the inhibition was -4.24% (inactive).
The value for `NC(=O)c1ncn([C@@H]2O[C@H](C(=O)O)[C@@H](O)[C@H]2O)n1` was 1.22% (inactive); that for `Cc1ccnc(NS(=O)(=O)c2ccc(NC(=O)c3oc4ccccc4c3C)cc2)n1` was 33.1% (inactive).
For the compound `Cc1ccc(C)c(CN2CCC(CNC(=O)C3CCCN(c4ncnc5c4nc4n5CCCCC4)C3)CC2)c1` (stereo not given), the inhibition is -1.34% (inactive).
Take `O=S1(=O)c2ccc(Br)cc2-n2nncc2CN1Cc1cccc(Cl)c1`: the inhibition is 7.4% (inactive).
As for `O=C(CSc1nc2ccccc2nc1N1CCCCC1)N1CCN(S(=O)(=O)c2cccc([N+](=O)[O-])c2)CC1`, the inhibition was 12% (inactive).
Take `COc1cc2ccccc2cc1C(=O)Nc1ccc(S(=O)(=O)Nc2cc(C)on2)cc1`: the inhibition is 67.5% (active).
Regarding `O=C1Nc2ccccc2C1=NN=Cc1ccco1`, the inhibition is 3.21% (inactive).
Regarding `N#Cc1ccc(OCCCN2CCC(C(O)(c3ccccc3)c3ccccc3)CC2)c(F)c1`, the inhibition was -1.54% (inactive).
As to `COC(=O)[C@]12C[C@H](CC(=O)NCC34CC5CC(CC(C5)C3)C4)C(=O)N(Cc3ccc(Cl)cc3Cl)C1=C[C@H](COCc1ccccc1)O[C@@H]2C`, the inhibition was 10.5% (inactive).
The value for `CCC(C(=O)Nc1ncccn1)(C(F)(F)F)C(F)(F)F` was -0.05% (inactive).
As to `O=C(CCCCCN1C(=O)C2C3C=CC(C3)C2C1=O)Nc1ccccn1` (stereo not given), the inhibition was 1.49% (inactive).
In the case of `Cc1c(Cl)cccc1NC(=O)CCC(=O)N/N=C/c1ccco1`, the inhibition was -4.6% (inactive).
For the compound `COC(=O)c1ccc2nc(-c3ccc(OC)c(OC)c3)c(Cc3ccccc3)n2c1`, the inhibition was 9.92% (inactive).
`COc1ccc(NC(=O)CC2COc3ccccc3O2)c(OC)c1` (stereo not given): the inhibition was -0.79% (inactive).
Turning to `CC(=O)Nc1ccc(OC[C@@H](O)CN2CCC(C(O)(c3ccccc3)c3ccccc3)CC2)cc1`, the inhibition is -1% (inactive).
For `COc1cccc(N(C)C(=O)[C@@H](C)[C@@H](O)c2ccc3ccccc3c2)c1`, the inhibition was -1.62% (inactive).
Regarding `O=c1oc2ccccc2cc1-c1csc(Nc2ccc(O)cc2)n1`, the inhibition is 38.9% (active).
For `C=CCN1C(=O)[C@@H](CC(=O)NCCCOCCCC)[C@]2(C(=O)OCC)CCCCC/C=C/12`, the inhibition was 0.69% (inactive).
`C=CCN1C(C(=O)OC)CN(Cc2cn(Cc3ccccc3)nn2)CCS1(=O)=O` (stereo not given): the inhibition was 3.76% (inactive).
Consider `COc1ccc(N2CCN(CCNS(=O)(=O)c3ccc([N+](=O)[O-])cc3)CC2)cc1`, for which the inhibition was 0.28% (inactive).
As to `CC(C)N1CCCCC(NC(=O)c2ccc3ccccc3c2)C1=O` (stereo not given), the inhibition is 2.21% (inactive).
Consider `CC(CCN1CCC(C(O)(c2ccccc2)c2ccccc2)CC1)Oc1ccc(C(F)(F)F)cc1` (stereo not given), for which the inhibition was 2.52% (inactive).
Take `CCOc1ccccc1C(=O)N1CCC[C@@H]1C(=O)N1CCC[C@H]1C(=O)NCc1ccccc1`: the inhibition was -1.61% (inactive).
On to `CCc1ccc(C(=O)CSc2nnc(C)c(=O)[nH]2)cc1`, for which the inhibition was 1.9% (inactive).
Take `CC1(C(=O)NS(=O)(=O)c2ccc3ccccc3c2)CCN1C(=O)C1(c2ccc(Cl)cc2)CCC1` (stereo not given): the inhibition is 68.5% (active).
Regarding `CCC(C)Cn1c(O)cc2nn(-c3nc4ccccc4s3)c(=O)c-2c1C` (stereo not given), the inhibition is 56.8% (active).
`CC(Sc1ncnc2c1cnn2-c1ccccc1)C(=O)Nc1ccc(N2CCOCC2)cc1` (stereo not given): the inhibition was 5.83% (inactive).
Turning to `CC1(Cc2cccc(C#N)c2)C(=O)Nc2ccc(-c3cccc(C(F)(F)F)c3)cc21` (stereo not given), the inhibition was 2.77% (inactive).
Consider `CSc1ccc(C=Nn2c(-c3ccc(F)cc3)n[nH]c2=S)cc1`, for which the inhibition is 45.4% (active).
The value for `Cc1cc(C)cc(NC(=O)N2CCC(N(C)CCC(C)C)CC2)c1` was 3.3% (inactive); that for `O=C(O)c1ccccc1-c1ccccc1C(=O)Nc1ccccc1Br` was 1.52% (inactive).
With `O=C(O)c1ccc(NC(=O)c2cn(-c3ccccc3)nc2-c2ccc(Cl)cc2)cc1`, the inhibition is 80.9% (active).
The value for `COc1cccc(NC(=O)c2ccccc2N(Cc2ccccc2)S(C)(=O)=O)c1` was 4.73% (inactive); that for `C=C(Cl)COC(=O)C1C2C=CC(C2)C1C(=O)O` (stereo not given) was -2.82% (inactive); that for `Cc1ccc(S(=O)(=O)N2[C@@H](c3ccc(Br)cc3)C(C(=O)O)=C[C@H]2CC2CCCC2)cc1` was 82.8% (active).
The same measure for `Cc1c(CCC(=O)N[C@@H](CC(C)C)C(=O)O)c(=O)oc2c(C)c3oc4c(c3cc12)CCCC4`: 38.4% (active); for `C=CCN1[C@H](CC(C)C)COc2cccc(N3CCCC3)c2S1(=O)=O`: 8.14% (inactive); for `COC(=O)c1scc(C)c1NC(=O)CSc1ccc(Cl)cc1`: -5.15% (inactive).
Take `O=C(Nc1ccc2c(c1)CCC2)c1cccc(S(=O)(=O)N2CCN(c3ccc(F)cc3)CC2)c1`: the inhibition was 13% (inactive).
Regarding `CCSc1nnc(SCC(=O)NNC(=O)c2ccccc2F)s1`, the inhibition is 1.18% (inactive).
On to `Cc1ccc(/C=C/C(=O)Nc2ccc([N+](=O)[O-])c(NC(=O)/C=C/c3ccc(C)o3)c2)o1`, for which the inhibition is 51% (active).
For `O=C(NCc1ccccc1)[C@H]1CCCN1C(=O)[C@H]1CCCN1C(=O)N1CCOCC1`, the inhibition was -0.04% (inactive).
As to `O=[N+]([O-])c1ccc(NS(=O)(=O)c2ccccc2)c(Cl)c1`, the inhibition was 6.07% (inactive).
In the case of `O=C(Nc1ccc(Br)cc1)OCCN1C(=O)CCC12CCC(c1ccccc1)CC2` (stereo not given), the inhibition is 5.9% (inactive).
With `CC(=O)N1C(=O)/C(=C2\SC(=S)N(NC(=O)c3ccc(O)cc3)C2=O)c2ccccc21`, the inhibition is 14% (inactive).
For the compound `Cc1ccccc1NC(=O)Cn1nnc(-c2ccccc2F)n1`, the inhibition was 0.27% (inactive).
With `Cc1cc(NS(=O)(=O)c2ccc(NC(=O)c3cccc(OC(F)F)c3)cc2)nc(C)n1`, the inhibition is 4.48% (inactive).
For `NS(=O)(=O)c1ccc(NC2=CC(c3ccc(F)cc3)N(c3ccc(S(N)(=O)=O)cc3)C2=O)cc1` (stereo not given), the inhibition was 45.7% (active).
In the case of `COC(=O)C1CN(Cc2ccc(F)cc2)CCS(=O)(=O)N1Cc1ccc(Cl)cc1` (stereo not given), the inhibition was 2.48% (inactive).
In the case of `COc1ccc(C(=O)c2c(C)oc3cc([N+](=O)[O-])c(O)c([N+](=O)[O-])c23)cc1`, the inhibition was 24.7% (inactive).
For `Cc1ccccc1CN1CCCCC(NC(=O)c2cccc(C#N)c2)C1=O` (stereo not given), the inhibition was 3.06% (inactive).
`O=C1Oc2ccccc2C(=O)/C1=C/c1ccccc1O`: the inhibition was 51% (active).
In the case of `N#Cc1ccc(C(C(=O)NCc2ccccc2)n2c(=O)c(-c3ccco3)nc3ccccc32)cc1` (stereo not given), the inhibition is 38.9% (active).
The same measure for `O=C(NN=Cc1ccco1)C(=O)Nc1ccc(Cl)c([N+](=O)[O-])c1`: 6.16% (inactive); for `CC(=O)c1ccc(S(=O)(=O)NCC2CCN(C(=O)C(=O)c3cccs3)CC2)cc1`: 2.35% (inactive).
On to `COC(=O)C1=C(C)N(Cc2ccc(C(F)(F)F)cc2)C(=NCc2ccc(C(F)(F)F)cc2)NC1c1cccc(Cl)c1` (stereo not given), for which the inhibition is 2.08% (inactive).
Take `COc1ccccc1-n1c(SCC(=O)O)nc2sc3c(c2c1=O)CCC3`: the inhibition is 5.16% (inactive).
The same measure for `COCc1cc(N2CCN(C(=O)OC(C)(C)C)C[C@@H]2C)ccc1N1CCN(Cc2ccccc2)[C@H](C)C1`: 3.76% (inactive); for `COc1cc(C(=O)Nn2c(O)c(C3=c4ccccc4=NC3=O)sc2=S)ccc1O`: 50.1% (active).
As to `O=C(OC12CCCN(C1)/C(=C/c1cccnc1)C2)C1CCCC1` (stereo not given), the inhibition is -0.17% (inactive).
Take `O=S(=O)(Nc1ncnc2sccc12)c1cccc(F)c1`: the inhibition was 5.08% (inactive).
As to `CC(=O)Nc1ccc(C(=O)CSc2nc3ccc(C)cc3[nH]2)cc1`, the inhibition was 14.5% (inactive).
As to `COC(=O)C12C=C3CC(c4ccccc4)=C3C(=O)N1Cc1[nH]c3ccccc3c1C2` (stereo not given), the inhibition is 7.34% (inactive).
For `O=C(CCS(=O)(=O)c1ccccc1Cl)Nc1ccc(S(=O)(=O)Nc2ncccn2)cc1`, the inhibition was 2.17% (inactive).
With `O=C(O)C(=Cc1ccccc1[N+](=O)[O-])c1ccccc1`, the inhibition was -2.74% (inactive).
The same measure for `C=CCSc1nnc2c(n1)-c1cccc3cccc-2c13`: 7.81% (inactive); for `N#Cc1c(-c2ccc(Cl)cc2)c2c([nH]c1=S)CCCC2`: 17.9% (inactive); for `Cc1ccccc1CSc1nnc(-c2ccccc2)c(=O)[nH]1`: 6.58% (inactive).
Consider `CCCCNC(=O)C[C@@H]1C[C@@]2(C(=O)OCC)CCC=C2N(Cc2cccc3ccccc23)C1=O`, for which the inhibition is 1.85% (inactive).
